# SKKanGAS inh: S. pyogenes SKKanGAS growth inhibitors in kanamycin, primary screen, streptokinase expression inhibitor project, SKKanGAS strain, BacTiter-Glo luminescence. 6 h. inhibition, % at 7.5 µM. actives 1.3% (n = 300,000). AID 1662, 2009;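 active = mean replicate score, as percent of positive control median, at least 50; inconclusive = mean below 50 but one replicate at or above 50; inactive = mean and every replicate below 50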;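 also: strain carries kanamycin resistance gene driven by streptokinase promoter and grows in 40 µg/ml kanamycin; loss of luminescence reflects streptokinase promoter inhibition or plain growth inhibition; 0% = median of DMSO wells and 100% = positive control at its reference dose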
# tim10-1 inh: growth inhibitors of tim10-1 mutant yeast, primary screen, luminescence, uHTS | S. cerevisiae tim10-1 ts strain growth, BacTiter-Glo, 24 h | inhibition, % at 20 µM | actives 2.2% (n = 330,000);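 active = inhibition of at least 40%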;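 also: mutant grown at 25 °C; 0% = DMSO wells with yeast and 100% = wells holding no yeast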
# PfHsp90 yeast 2: growth inhibition of PfHsp90-expressing yeast, primary screen, antimalarial PfHsp90 inhibitor project, S. cerevisiae, BacTiter-Glo luminescence, single point, set 2. BacTiter-Glo ATP, 48 h; yeast lacking PDR1 and PDR3 efflux regulators. inhibition, % at 9.4 µM. actives 0.32% (n = 310,000). AID 504621, 2011;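 active = every replicate shows inhibition above about 80%, whatever the replicate mean, limit read from the data; inconclusive = mean inhibition reaches the set limit but some replicate falls short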;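 also: 0% = DMSO neutral controls and 100% = 20 µM radicicol positive controls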
# TIM10 inh: growth inhibitors of isogenic TIM10 control yeast, primary screen, counter-screen for tim10-1 yeast inhibitor project, luminescence, uHTS | S. cerevisiae TIM10 strain growth, BacTiter-Glo luminescence, 24 h | inhibition, % at 10 µM | actives 1.4% (n = 330,000) | AID 463195, 2010;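 active = inhibition of 40% or more at the single tested concentration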;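 also: wild-type TIM10 isogenic control strain grown at permissive 25 °C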
# Calb FLC: C. albicans growth inhibition with fluconazole, primary screen, CaCi-2 strain, Alamar Blue fluorescence; C. albicans CaCi-2 (fluconazole-resistant clinical isolate) + fluconazole, 48 h; growth inhibition, % (no concentration beside the values); actives 0.57% (n = 300,000); AID 1979, 2009;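 active = growth inhibition above about 58% in most replicates, limit read from the data, passing the limit was not always enough; inconclusive = exactly half the replicates above a set limit; inactive = most replicates below a set limit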;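 also: all wells also contain fluconazole at 8 µg/ml as a sub-toxic cotreatment; 0% = median of DMSO wells and 100% = median of geldanamycin control wells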
# tim23-1 inh: growth inhibitors of tim23-1 mutant yeast, primary screen, luminescence, uHTS. inhibition, % at 20 µM. S. cerevisiae tim23-1 growth, BacTiter-Glo luminescence, 24 h. AID 463212, 2010. actives 1.3% (n = 330,000);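 active = growth inhibition of the mutant yeast at or above 50%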;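 also: temperature-sensitive mutant grown at 25 °C; plate controls were DMSO-treated mutant yeast for no effect and medium wells lacking yeast for full effect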
# tim10-1 confirm: growth inhibitors of tim10-1 mutant yeast, confirmation, single concentration, luminescence, S. cerevisiae; shares compounds with tim10-1 inh; S. cerevisiae tim10-1 ts strain growth, BacTiter-Glo, 24 h; inhibition, % at 20 µM; actives 56% (n = 7,400);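 active = inhibition of yeast growth at or above a set limit in either of two repeat tests at 20 µM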;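 also: tim10-1 mutant grown at permissive 25 °C to find synthetic lethal compounds; 0% = DMSO yeast wells and 100% = medium wells without yeast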
# TIM10 conf: growth inhibitors of wild-type TIM10 yeast, confirmation, counter-screen for tim10-1 synthetic lethality project, single concentration, luminescence, S. cerevisiae; shares compounds with TIM10 inh; S. cerevisiae tim10 strain growth, BacTiter-Glo luminescence, 24 h; inhibition, % at 10 µM; actives 63% (n = 4,600); AID 463215, 2010;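 active = inhibition of yeast growth at or above a set limit in either of two replicates at 10 µM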;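 also: this counterscreen used the strain with wild-type TIM10; 0% = yeast with DMSO and 100% = medium wells lacking yeast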
# tim23-1 conf: tim23-1 mutant yeast growth inhibitors, confirmation, luminescence, single concentration | shares compounds with tim23-1 inh | S. cerevisiae tim23-1 growth, BacTiter-Glo luminescence, 24 h | inhibition, % at 20 µM | actives 83% (n = 4,400) | AID 463218, 2010;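 active = inhibition above about 39% in either of two replicate wells at 20 µM, limit read from the data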;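 also: temperature-sensitive tim23-1 mutant grown at 25 °C; 0% = DMSO wells with yeast and 100% = medium wells without yeast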
# * marks the source's active call; other numbers are inactive results; ? = inconclusive; / = no result shown. Sampled rows, rich in hits. Any-hit rate of the full collection: about 4.7%.
SMILES,SKKanGAS inh,tim10-1 inh,PfHsp90 yeast 2,TIM10 inh,Calb FLC,tim23-1 inh,tim10-1 confirm,tim23-1 conf,others
COCCNC(=O)c1cccc(OC2CCN(Cc3ccc(OC(F)F)cc3)CC2)c1,-2.2,13.6,5.8,-0.4,1.9,12.2,/,/,
COc1cc(NC(=O)[C@@H](NC(=O)N2CCn3c2nc2ccccc23)C(C)C)cc(OC)c1,7.3,2.5,33.3,-4.8,8.2,4.2,/,/,
Cc1cc(C)nc(S/C=C/C(=O)c2ccccc2F)n1,0.4,43.4*,-10.4,53.4*,1.4,63.8*,27.8,63.2*,TIM10 conf=53.2*
Cc1ccc(C(=O)N2CCN(Cc3ccccc3)CC2)o1,0.6,0.4,-24.6,11.6,-7.5,-2.1,/,/,
O=C(COc1ccc(F)cc1Br)Nc1ccccc1N1CCOCC1,/,23.6,-14.1,-7.0,/,32.0,/,/,
CC(C)(C)c1ccc(S(=O)(=O)N2CCN(CCC#N)CC2)cc1,-0.4,49.7*,/,16.6,0.7,50.9*,27.1,36.8,
CN(C)c1ccc(/C=C/c2ccc3ccccc3[n+]2C)cc1,?,84.5*,54.2,80.6*,103.5*,75.2*,81.4*,76.1*,TIM10 conf=8.6
CCc1sc(N(C(=O)Cc2ccccc2)c2ccccc2F)nc1-c1ccc(C)cc1,36.5,19.3,5.6,1.5,-12.3,6.2,/,/,
CCOC(=O)c1c(C)oc2c(F)c(F)c(F)c(F)c2c1=O,4.3,41.6*,/,23.7,36.1,73.8*,14.4,48.0*,
O=C(COc1ccc(Br)cc1CO)Nc1ccc(S(=O)(=O)N2CCCCC2)cc1,/,40.3*,-34.2,39.2,/,53.4*,49.7*,60.8*,
COc1ccc(C(=O)On2c(-c3ccc(Br)cc3)nc3ccccc3c2=O)cc1,19.4,57.1*,2.1,74.1*,104.0*,61.0*,51.9*,79.0*,TIM10 conf=74.0*
CCC(=O)N1c2ccccc2[C@@H](N(C(C)=O)c2ccccc2)C[C@H]1C,-7.4,16.2,12.9,-0.7,5.6,16.0,/,/,
CCN(CC)c1nc(-c2ccccn2)nc(-c2ccccc2)c1C#N,36.7,58.1*,-73.2,60.2*,102.9*,57.6*,51.3*,53.3*,TIM10 conf=65.0*
CCOC(=O)/C=C1\SC(C)C(=O)N1CC(=O)N(CCC#N)c1ccccc1 (stereo not given),/,16.8,-3.4,13.3,/,20.9,/,/,
CCS(=O)(=O)n1nc(-c2ccc(Cl)cc2)nc1SCc1ccccc1,28.9,40.5*,/,9.3,-14.4,62.1*,1.9,56.5*,
COc1ccc(CN2CCNC(=O)C2CC(=O)NCCN2CCCCC2=O)c(F)c1 (stereo not given),-10.2,3.4,-13.5,3.2,1.7,5.2,/,/,
COc1cc(/C=C(\C#N)C(=O)NCC2CCCO2)ccc1OC(=O)c1ccco1 (stereo not given),/,40.0*,/,34.5,/,64.3*,34.3*,53.0*,
CCS(=O)(=O)NCc1ccc2[nH]c3c(c2c1)CCCC3,23.5,22.8,/,-2.8,42.9,7.4,/,/,
O=C(Nc1ccc(Br)cn1)c1ccc(Br)s1,-6.9,2.5,12.1,9.8,-5.0,27.2,/,/,
CNc1nc(N)c([N+](=O)[O-])c(Nc2cccc(Cl)c2)n1,-1.4,55.4*,/,61.5*,17.6,59.3*,48.6*,63.6*,TIM10 conf=66.0*
O=C(Nc1ccccc1)c1nnsc1S(=O)c1ccc(Cl)cc1 (stereo not given),73.0*,92.4*,106.3*,93.6*,42.1,55.6*,91.8*,97.5*,TIM10 conf=98.3*
CC12CCC(=O)N1C(C(=O)NCc1ccc(Cl)cc1Cl)CS2 (stereo not given),-0.6,14.2,/,4.0,1.2,19.5,/,/,
O/N=C/c1cc(Br)cc(Br)c1OCc1ccccc1,34.3,36.6,-22.9,-35.7,-0.1,23.6,/,/,
CC(C)CNC(=O)CSc1ccc(S(=O)(=O)N2CCN(C)CC2)cn1,/,-6.4,9.4,-13.3,/,-0.5,/,/,
N#C/C(=C\c1ccc(F)c(F)c1)C(=O)NC1CCCCC1,10.1,51.8*,-1.8,64.7*,-2.2,67.8*,64.8*,58.8*,TIM10 conf=77.8*
SMILES,SKKanGAS inh,tim10-1 inh,PfHsp90 yeast 2,TIM10 inh,Calb FLC,tim23-1 inh,tim10-1 confirm,tim23-1 conf,others
O/N=C/c1cc(Br)ccc1OCc1ccc(F)cc1,14.9,41.2*,-27.9,33.2,-17.0,59.5*,34.2*,31.4*,
CNc1nc(SCc2ccccc2Cl)nc2c1CCCC2,34.0,41.9*,-20.4,46.3*,24.0,54.3*,42.9*,59.7*,TIM10 conf=44.7*
COc1ccccc1NC(=O)C(=O)N/N=C(\C)CC(=O)Nc1ccccc1C(F)(F)F,1.2,-1.6,2.8,7.6,20.9,21.1,/,/,
CCc1ccc(CN2CCC(C(=O)Nc3ccc(Oc4ccccc4)nc3)CC2)o1,-4.7,-5.0,-26.2,7.1,-22.9,2.2,/,/,
COC(=O)c1ccc(OC(=O)CCc2cc(OC)c(OC)c(OC)c2)cc1,-5.7,19.4,30.9,30.5,-0.3,22.1,/,/,
O=C1c2ccccc2NC(c2ccc(-c3ccc(Br)cc3)o2)N1O (stereo not given),9.7,46.2*,124.9*,44.1*,102.0*,62.0*,27.6,64.8*,TIM10 conf=51.9*
C/C(=N\NC(=O)CSc1nc(C)cc(C)n1)c1ccc2c(c1)OCCO2,0.7,12.6,-1.5,8.1,-12.3,9.7,/,/,
O=C(NC1CCN(Cc2ccccc2)CC1)c1cc(S(=O)(=O)Nc2ccc(F)cc2)ccc1Cl,/,3.0,0.9,5.2,/,8.2,/,/,
COC(=O)N/N=C/c1cc(Br)ccc1O,-5.3,23.3,-34.6,7.8,-4.7,2.0,/,/,
CC(C)(C)c1ccc(/C=C(\C#N)C(=O)NC2CC2)cc1,-3.6,51.3*,/,58.3*,-23.8,84.6*,77.9*,50.6*,TIM10 conf=64.9*
COc1ccc(-c2sc3cc(OC)c(OC)cc3c2-c2ccc(O)cc2)cc1,/,23.1,-63.2,23.3,/,33.4,/,/,
CCCC[n+]1c2ccccc2cc2ccccc21,-9.6,71.3*,-14.0,73.9*,93.1*,65.0*,70.4*,64.0*,TIM10 conf=69.3*
COc1ccc(/C=N/NC(=O)C(=O)N2CCCCCC2)cc1O,0.1,2.8,-13.1,-1.2,1.7,-0.9,/,/,
